# Results reported in PubChem BioAssay AID488890 (Southern Research Specialized Biocontainment Screening …, 2010).
# Screen size: about 320,000 compounds; about 1,300 (0.41%) were called active. Roughly 3% stayed inconclusive and do not appear here. No rule for the calls is given here. Only a sample is shown. Results with a measured potency or affinity are listed apart.
# Test: growth inhibition of non-replicating M. tuberculosis (AID 488890);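 also: plate controls were DMSO cells for no effect and high antibiotic wells for full effect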
# Details: Mycobacterium tuberculosis non-replicating, at 25 µM, stronger effect = higher value
row,Structure (SMILES),inhibition
1,CCNC(=S)NNC(=O)c1ccccc1OC(F)F,-5.06%
2,COc1ccc(CC(C(=O)Nc2ccc(OC)cc2)c2nn[nH]n2)cc1 (stereo not given),8.92%
3,Cc1cc(=O)oc2cc(NC(=S)NCc3cccnc3)ccc12,-4.07%
4,CCCC(=O)c1cc2c(cc1NC(=O)c1ccccc1F)OCCO2,4.71%
5,CC(=O)N1CCc2c(sc3c2c(=O)n(-c2ccccc2)c(=O)n3Cc2ccccc2Cl)C1,-8.11%
6,O=C(NCCCn1ccnc1)Nc1ccc2c(c1)OCO2,-2.69%
7,Cc1cc(C)c(NC(=O)C2=COCCO2)c(C)c1,-16.1%
8,Cc1cc(C)c(-c2csc(NC(=O)C3=COCCO3)n2)c(C)c1,34.2%
9,Cc1nc(-c2ccc(-n3nncc3-c3ccco3)cc2)cs1,58.1%
10,Cc1ccc(C(=O)O/N=C(\N)Cc2cccs2)c(Cl)c1,60.4%
11,C#CCOCCOCCOCCNc1nc(N2CCN(C(=O)[C@H](CCC(=O)O)n3cc(C(N)CC(C)C)nn3)CC2)nc(N2CCN(C(=O)[C@H](CCC(=O)O)n3cc(C(N)[C@H](C)CC)nn3)CC2)n1 (stereo not given in full),-2.67%
12,CCc1nc(CN2CCN(c3cc(C(F)(F)F)ccn3)CC2)c(C)[nH]1,20.5%
13,CCN(CC)CCNC(=O)c1cc2c(-c3ccc(Cl)cc3)nn(C)c2s1,67.4%
14,CCCCN(CC)CCCNC(=O)c1cc2c(-c3ccc(OC)c(OC)c3)nn(C)c2s1,34.8%
15,Cc1nc(C(=O)N(C)C)nn1-c1ccc(Cl)cc1Cl,-3%
16,COc1ccc(NC(=O)C2=Cc3ccccc3OC2)cc1,76.7%
17,COc1ccc(C(CNC(=O)CSc2ccc(Br)cc2C)N2CCOCC2)cc1 (stereo not given),7.11%
18,CCN1C(=O)/C(=C\N(C(C)=O)c2ccccc2)OC1=S,6.17%
19,CCc1nc(N(CC)CC)c2oc3ccccc3c2n1,25.6%
20,c1ccc(Oc2nc(-c3cccnc3)nc3ccccc23)cc1,18.6%
21,Cc1ccc(Oc2nc(-c3cccnc3)nc3ccccc23)c([N+](=O)[O-])n1,-3.06%
22,Fc1ccc(F)c(NC2=NCCCCC2)c1,-19%

row,Structure (SMILES),inhibition
1,COc1ccccc1C(=O)NNC1=C(C(=O)C(F)(F)F)CCC1,77.4%
2,O=C(NNC1=C(C(=O)C(F)(F)F)CCC1)c1ccncc1,56.2%
3,O=C(NNC1=C(C(=O)C(F)(F)F)CCC1)c1cccnc1,-16.6%
4,O=C(NNC1=C(C(=O)C(F)(F)F)CCC1)c1cccc(O)c1,58.3%
5,Cc1ccc(CNC(=O)CN(c2ccc(C(C)C)cc2)S(=O)(=O)c2c(C)noc2C)cc1,7.31%
6,Cc1ccsc1/C=N/NC(=O)Cn1nc(C)c([N+](=O)[O-])c1C,-14.9%
7,COc1ccccc1N1C[C@@H]2C[C@@H](c3ccco3)N3CCC[C@@]23C1=O,14.9%
8,COC(=O)C1=C(N)Oc2cc(C)n(CC3CCCO3)c(=O)c2C1c1ccccc1 (stereo not given),2.48%
9,Cc1ccnc(NC(=O)C2CCN(S(=O)(=O)c3cccc4nonc34)CC2)c1,9.48%
10,Cc1ccccc1NC(=O)c1cccc(S(=O)(=O)Nc2cccc(C(=O)O)c2)c1,19.2%
11,CC1(C)Oc2ccc(C(=O)NN)cc2NC1=O,9.35%
12,CC1=C/C(=C\c2ccc3c(c2)OCO3)C(=O)S1,31.9%
13,COc1ccc(/C=C2\N=C(SC)SC2=O)cc1OC,76.1%
14,CC1(C)CC(=O)C(C=Nc2ccc(N)cc2)=C(O)C1,23.2%
15,CCOc1ccc(N=CC2=C(O)CC(C)(C)CC2=O)cc1,31.2%
16,CCOc1cc(C2NCc3ccccc3-n3cccc32)ccc1OC (stereo not given),1.16%
17,O=C1CN(C(=O)COC(=O)CCC(=O)c2ccc(Cl)cc2)c2ccccc2N1,16.1%
18,COc1ccc(CNCc2ccc3ccccc3c2)c(OC)c1,23.2%
19,COc1cccc(CNCc2ccc(OC)cc2OC)c1,16.2%
20,COc1ccc(C)cc1NC(=O)c1sc2ncn(CC(=O)N3CCCCC3)c(=O)c2c1C,-1.26%
21,Cc1nc2ccc(NC(=O)c3ccc(C)c(S(=O)(=O)N4CCOCC4)c3)cc2s1,29.1%
22,CC1C(C)C(O)(c2ccccc2)CCN1C (stereo not given),-18.2%

row,Structure (SMILES),inhibition
1,OC1(c2ccccc2)CCN(Cc2ccccc2)CC1,-5.95%
2,CCN1CCC(O)(c2ccccc2)C(C(=O)c2ccccc2)C1 (stereo not given),3.22%
3,OC(c1ccccc1)C1CN(Cc2ccccc2)CCC1(O)c1ccccc1 (stereo not given),16.7%
4,O=C(NCc1ccco1)[C@@H]1CSC2c3ccccc3C(=O)N21 (stereo not given in full),-2.9%
5,CCCN(CC(=O)Nc1ccccc1OC)C(=O)c1ccc(=O)[nH]c1,-2.3%
6,CN1CCN(c2ccc(NC(=O)c3ccc(-c4ccccc4F)o3)cc2)CC1,79.5%
7,CN1CCN(c2ccccc2NC(=O)c2ccc(-c3ccc(Br)cc3)o2)CC1,7.26%
8,CS(=O)(=O)N1CCN(c2ccc(NC(=O)c3ccc(-c4ccc(Cl)cc4)o3)cc2)CC1,-19.8%
9,S=C(c1ccc(-c2ccc(Br)cc2)o1)N1CCOCC1,74%
10,NC(=O)C1CCN(C(=S)c2ccc(-c3ccc(Br)cc3)o2)CC1,76.2%
11,CN1CCN(c2ccc(NC(=O)c3ccc(Br)o3)cc2)CC1,-1.79%
12,COC(=O)c1ccccc1NC(=O)CSc1ccc(C)cc1,66.9%
13,Cc1onc(-c2c(Cl)cccc2Cl)c1C(=O)NC(=S)Nc1sc2c(c1C(N)=O)CCC(C)C2 (stereo not given),1.7%
14,Cc1ccccc1C(=O)NC(=S)NC1CCSC1=O (stereo not given),6.25%
15,COc1ccc(NS(=O)(=O)c2ccc(NC(=S)NC(=O)c3ccc(Br)cc3)cc2)nn1,52.8%
16,CSCCC(NC(N)=O)C(=O)Nc1ccc(C)cc1 (stereo not given),-6.3%
17,COc1ccc2cc3c(nc2c1)OCC3,52%
18,Cc1ccc2cc3c(nc2c1)N(c1ccccc1)CC3,-3.46%
19,CCOC(=O)NC(=O)/C(N=Nc1cccc(C(F)(F)F)c1)=C(\C)O,22.5%
20,COc1ccc(NC(=O)COC(=O)CN2C(=O)C3CC=CCC3C2=O)c([N+](=O)[O-])c1 (stereo not given),3.95%
21,O=C(O)c1ccc(-[n+]2c(-c3ccccc3)cc(-c3ccccc3)cc2-c2ccccc2)cc1,-4.01%
22,CS(=O)(=O)N(CC(=O)N1CCOCC1)c1cc(C(F)(F)F)ccc1Cl,-10.6%

row,Structure (SMILES),inhibition
1,COc1ccc(C(=O)OCC(=O)c2ccc(Cl)s2)c(OC)c1OC,52.4%
2,COc1ccc(C(=O)OCC(=O)c2ccc(Br)s2)c(OC)c1,66.5%
3,O=C(NCCSc1ccccc1)c1ccc(CN2CCOCC2)cc1,11.6%
4,Cn1c(N2CCN(C(c3ccccc3)c3ccccc3)CC2)nc2c1c(=O)[nH]c(=O)n2C,-1.75%
5,Nc1ccc2c(c1)C(=O)c1ccccc1C2=O,-1.17%
6,Nc1ccc2c(c1)C(=O)c1ccccc1-2,79.4%
7,O=C(CSc1nnc(C2COc3ccccc3O2)o1)Nc1ccc(F)cc1Cl (stereo not given),27.9%
8,Cc1cc(NC(=O)CSc2nnc(C3COc4ccccc4O3)o2)no1 (stereo not given),1.04%
9,CCC/C(=N/NC(=O)c1cccc(Cl)c1)c1ccccc1,76.9%
10,CC(/C=C/c1ccccc1)=N\NC(=O)CCc1ccccc1,-7.22%
11,C/C(=N\NC(N)=O)c1cccc(Cl)c1,-5.88%
12,C/C(=N\NC(=O)c1ccccc1O)C1CC1,-6.46%
13,C/C(CCc1ccccc1)=N\NC(=O)CCc1ccccc1,2.92%
14,CCOc1ccc(OCc2ccc(C(=O)N/N=C(\C)c3ccccn3)cc2)cc1,94.8%
15,CCOc1ccc(/C(C)=N\NC(=O)Cc2ccccc2)cc1,3%
16,CSC(=NNC(=O)c1ccccc1O)SC,14.8%
17,O=C(NCc1nnc(SCC(=O)N2CCC(Cc3ccccc3)CC2)o1)c1ccccc1F,47.1%
18,CCCCn1c(N)c(N(C)C(=O)c2cc3c(s2)CCCCC3)c(=O)[nH]c1=O,19.5%
19,Cc1ccc(N(CC(=O)NCc2ccco2)C(=O)CCC(=O)Nc2nccs2)cc1C,-4.11%
20,CCc1ccc(NC(=O)CSc2nc(O)cc(=O)n2C2CCCC2)cc1,37.7%
21,COc1ccc(Cl)cc1NC(=O)CN(C)C(=O)c1cc(=O)c2ccccc2o1,-2.49%
22,CCOC(=O)c1sc(NC(=O)CSc2ccccn2)c(C#N)c1C,5.94%

row,Structure (SMILES),inhibition
1,CC(=O)N(Cc1ccccc1)Cc1cn(CCC#N)nc1-c1cccc([N+](=O)[O-])c1,-6.03%
2,C/C(=N\NC(=O)c1c[nH]c2ccccc12)c1ccc(C)o1,33.3%
3,CC(=O)N1CCC(=NNC(=O)c2cc3ccccc3cc2O)CC1,4.69%
4,C/C(CC(=O)N1CCCC1)=N\NC(=O)c1cc2ccccc2cc1O,7.43%
5,CC(/C=C/c1ccco1)=N/NC(=O)c1ccccc1Cl,48.9%
6,CC(/C=C/c1ccco1)=N\NC(=O)c1cccnc1,12.9%
7,C/C(=N\NC(=O)c1cc2ccccc2cc1O)c1ccc2c(c1)OCO2,14.4%
8,CCCCC(NC(=O)c1ccc(Cl)cc1)C(=O)O (stereo not given),-0.66%
9,O=C(C[n+]1cccc(CNC(=O)c2ccc(OC(F)F)cc2)c1)Nc1ccccc1Cl,7.02%
10,O=C(c1ccc([N+](=O)[O-])cc1)N1CCN(Cc2ccccc2[N+](=O)[O-])CC1,12.7%
11,COc1ccc(C2C(C(=O)NCCN3CCOCC3)c3ccccc3C(=O)N2C2CCCCC2)cc1 (stereo not given),28.1%
12,O=C(/C=C/NCc1cccnc1)c1ccc(Br)cc1,77.9%
13,COc1cc(NC(=O)CSc2nc(=O)n(CCN3CCOCC3)c3c2CCC3)cc(OC)c1,1.82%
14,O=C(C1CCCN1S(=O)(=O)c1cccc2nsnc12)N1CCN(c2ccc(F)cc2)CC1 (stereo not given),-10%
15,COc1ccc(N(CC(=O)Nc2ccc(F)c(Cl)c2)S(=O)(=O)c2c(C)noc2C)cc1,19.1%
16,CCc1noc(C)c1C(=O)OC(C)C(=O)c1c(C)[nH]c2ccccc12 (stereo not given),26.3%
17,Cc1cnc(C(=O)OC(C)C(=O)c2c(C)[nH]c3ccccc23)cn1 (stereo not given),12.1%
18,CCN(CC)C(=O)CSc1nnc(-c2ccco2)o1,18.1%
19,CCCOc1ccc(C(=O)CCNc2cccc(Cl)c2)cc1,74.8%
20,Cc1cccc(OCCn2cccc2/C=C2/C(=O)NC(=O)N(Cc3ccco3)C2=O)c1,49.4%
21,O=C1NC(=O)N(Cc2ccco2)C(=O)/C1=C/c1cccn1CCOc1ccccc1Cl,62.6%
22,O=C(NCCCOc1cccc(CN2CCCCC2)c1)c1ccc(Cl)c(Cl)c1,56.6%
